Test results from PubChem BioAssay (NCATS).
Inconclusive results are not listed. Unless noted, calls come from the whole dose curve; as a rule, active = well fitted curve in either direction with a large enough effect (not every such curve was filed as active); inconclusive = small, poorly fitted or top-dose-only effect, or another doubt; inactive = flat fitted curve, though single readings scatter.

Molecular target: Lysosomal acid glucosylceramidase (Homo sapiens) (UniProt P04062)
Assay: Glucocerebrosidase-p2 (AID 348; in the data active = potency below about 10 µM; note: potency is the fitted concentration of half-maximal effect)
Details: purified GBA, blue fluorogenic substrate, 40 min
In short: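 Compounds titrated from 0.6 nM upwards against 0.2 nM enzyme in pH 5.9 citric acid/KH2PO4, taurocholate, tween-20; blue fluorogenic substrate 80 uM, 40 min room temperature, stopped and read Ex 365/Em 440 for AC50.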

Chain of Lysosomal acid glucosylceramidase (Homo sapiens) (P04062 whole entry, looked up): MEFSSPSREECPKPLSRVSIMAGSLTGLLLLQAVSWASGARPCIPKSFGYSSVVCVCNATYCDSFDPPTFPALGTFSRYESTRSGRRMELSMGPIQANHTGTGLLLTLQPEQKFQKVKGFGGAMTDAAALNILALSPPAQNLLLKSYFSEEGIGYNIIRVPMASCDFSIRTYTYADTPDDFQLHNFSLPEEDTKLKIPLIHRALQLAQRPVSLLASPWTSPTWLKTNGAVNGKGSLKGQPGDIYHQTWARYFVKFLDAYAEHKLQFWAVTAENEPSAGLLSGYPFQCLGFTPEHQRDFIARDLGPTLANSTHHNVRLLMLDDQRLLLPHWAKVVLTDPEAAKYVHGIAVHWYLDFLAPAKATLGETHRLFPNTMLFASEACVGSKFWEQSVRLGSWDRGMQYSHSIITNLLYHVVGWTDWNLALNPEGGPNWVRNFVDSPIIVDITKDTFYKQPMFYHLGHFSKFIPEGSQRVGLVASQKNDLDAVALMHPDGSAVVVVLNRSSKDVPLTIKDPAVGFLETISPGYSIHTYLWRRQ

Potency, inactive:
COc1ccc(C(=O)N2CCC3(CCN(Cc4cc(C(F)(F)F)cc(C(F)(F)F)c4)CC3)CC2)cc1 > 11.4 µM
O=c1c(-c2cc(F)cc(F)c2)nc2cnc(N3CCOCC3)nc2n1-c1ccccc1 > 11.4 µM
COc1ccc(C(=O)N2CCC[C@@]3(CCN(Cc4cc(C(F)(F)F)cc(C(F)(F)F)c4)C3)C2)cc1 > 11.4 µM
COc1ccc(CNc2nc(-c3ccc4c(c3)OCO4)nc3ccccc23)c(OC)c1 > 11.4 µM
COc1ccc(-n2c(=O)c(-c3cccs3)nc3cnc(Nc4cccc(OC)c4)nc32)cc1 > 11.4 µM
COc1cccc(Cn2c(=O)c(-c3ccc(Cl)cc3)nc3cnc(OC)nc32)c1 > 11.4 µM
COc1ccccc1CNc1nc(-c2cccnc2)nc2ccccc12 > 11.4 µM
c1ccc(CNc2nc(-c3ccc4c(c3)OCO4)nc3ccccc23)cc1 > 11.4 µM
CN(C)c1ncc2nc(-c3cccs3)c(=O)n(C3CC3)c2n1 > 11.4 µM
CN(C)c1ncnc2ccc(-c3ccccc3C(F)(F)F)cc12 > 11.4 µM
CN(C)c1ncc2nc(-c3cccs3)c(=O)n(-c3ccccc3)c2n1 > 11.4 µM
COc1cccc(Cn2c(=O)c(-c3cccs3)nc3cnc(Nc4cccc(OC)c4)nc32)c1 > 11.4 µM
COc1ccc(C(=O)N2CCC3(CCCN(Cc4cc(C(F)(F)F)cc(C(F)(F)F)c4)C3)CC2)cc1 > 11.4 µM
N#CCCn1c(=O)c(-c2ccc(Cl)cc2)nc2cnc(Nc3ccccc3)nc21 > 11.4 µM
O=c1c(-c2ccc(F)cc2)nc2cnc(Nc3ccccc3)nc2n1Cc1cccs1 > 11.4 µM
COc1cccc(-c2nccc(NCc3cccs3)n2)c1 > 11.4 µM
Cc1noc(C)c1-c1nc(Nc2ccc(F)cc2)c2ccccc2n1 > 11.4 µM
Cc1nc2cnc(N(C)C)nc2n(-c2ccccc2)c1=O > 11.4 µM
COc1cccc(Nc2ncc3nc(-c4ccccc4)c(=O)n(C)c3n2)c1 > 11.4 µM
Cn1cc(-c2nc3cnc(N4CCOCC4)nc3n(CCC#N)c2=O)c2ccccc21 > 11.4 µM
CCNc1ncc2nc(-c3ccccc3)c(=O)n(C)c2n1 > 11.4 µM
COc1ccc(-c2nc3cnc(Nc4cccc(OC)c4)nc3n(Cc3cccs3)c2=O)cc1 > 11.4 µM
COCCn1c(=O)c(-c2cccs2)nc2cnc(N3CCOCC3)nc21 > 11.4 µM
O=c1c(-c2ccccc2)nc2cncnc2n1-c1ccccc1 > 11.4 µM
O=c1c(-c2cccs2)nc2cnc(N3CCOCC3)nc2n1CCc1ccccc1 > 11.4 µM
COc1ccc(-c2nc3cnc(Nc4ccccc4)nc3n(CCC#N)c2=O)cc1 > 11.4 µM
COc1ccccc1-c1ccc2ncnc(N(C)Cc3ccco3)c2c1 > 11.4 µM
Cn1c(=O)c(-c2ccccc2)nc2cnc(Nc3ccccc3)nc21 > 11.4 µM
COc1cccc(Cn2c(=O)c(-c3ccc(Cl)cc3)nc3cnc(N4CCNCC4)nc32)c1 > 11.4 µM
COc1ccc(C(=O)N2CCC3(CCCN(c4cccc(-c5ccccc5)c4)C3)CC2)cc1 > 11.4 µM

Test system: not listed separately
Assay: AP1 Signaling Pathway (AID 357);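 note: ME-180 reporter cells stimulated with EGF at its EC50 level; % is set by controls: 0 for no effect and ±100 for the full control effect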
Details: ME-180 (cervical carcinoma) AP-1-bla reporter, EGF-induced, beta-lactamase ratio, 5 h; at 7.69 µM (top of the series) unless noted
In short: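 First, ME-180 AP-1-bla cells were cultured overnight at 37 °C in low-serum Opti-MEM. Next, titrated compounds with EC50 EGF were incubated 5 hours. Finally, CCF4 was added for 2.5 hours and the 460/530 nm ratio recorded.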

Activity change, negative = inhibition, inactive:
COc1ccc(C(=O)N2CCC3(CCN(Cc4cc(C(F)(F)F)cc(C(F)(F)F)c4)CC3)CC2)cc1 7.47%
c1ccc(CNc2ccnc(-c3ccc4c(c3)OCO4)n2)cc1 -19.4%
COc1cccc(-c2nc(NCc3ccc(OC)cc3OC)c3ccccc3n2)c1 -5.61%
COc1ccc(C(=O)N2CCC[C@@]3(CCN(Cc4cc(C(F)(F)F)cc(C(F)(F)F)c4)C3)C2)cc1 16.8%
COc1ccc(CNc2nc(-c3ccc4c(c3)OCO4)nc3ccccc23)c(OC)c1 0.828%
COc1ccc(-n2c(=O)c(-c3cccs3)nc3cnc(Nc4cccc(OC)c4)nc32)cc1 -24.6%
COc1cccc(Cn2c(=O)c(-c3ccc(Cl)cc3)nc3cnc(OC)nc32)c1 -15.4%
COc1ccccc1CNc1nc(-c2cccnc2)nc2ccccc12 -17.9%
c1ccc(CNc2nc(-c3ccc4c(c3)OCO4)nc3ccccc23)cc1 -7.19%
CN(C)c1ncc2nc(-c3cccs3)c(=O)n(C3CC3)c2n1 6.37%
CN(C)c1ncnc2ccc(-c3ccccc3C(F)(F)F)cc12 0.8%
CN(C)c1ncc2nc(-c3cccs3)c(=O)n(-c3ccccc3)c2n1 -9.21%
COc1cccc(Cn2c(=O)c(-c3cccs3)nc3cnc(Nc4cccc(OC)c4)nc32)c1 -17.2%
O=C(c1csnn1)N1CCC2(CC1)CN(c1cccc(-c3ccccc3)c1)C2 -15.1%
N#CCCn1c(=O)c(-c2ccc(Cl)cc2)nc2cnc(Nc3ccccc3)nc21 -28%
O=c1c(-c2ccc(F)cc2)nc2cnc(Nc3ccccc3)nc2n1Cc1cccs1 -11.9%
COc1cccc(-c2nccc(NCc3cccs3)n2)c1 -9.78%
Cc1c(CC(C)(C)C(=O)O)n(Cc2ccc(Cl)cc2)c2ccc(F)cc12 -22.4% [at 38 µM]
Cc1noc(C)c1-c1nc(Nc2ccc(F)cc2)c2ccccc2n1 -5.88%
Cc1nc2cnc(N(C)C)nc2n(-c2ccccc2)c1=O -7.75%
COc1cccc(Nc2ncc3nc(-c4ccccc4)c(=O)n(C)c3n2)c1 -7.32%
Cn1cc(-c2nc3cnc(N4CCOCC4)nc3n(CCC#N)c2=O)c2ccccc21 -11.7%
CCNc1ncc2nc(-c3ccccc3)c(=O)n(C)c2n1 -13.4%
COCCn1c(=O)c(-c2cccs2)nc2cnc(N3CCOCC3)nc21 -6.06%
O=c1c(-c2ccccc2)nc2cncnc2n1-c1ccccc1 -10.5%
O=c1c(-c2cccs2)nc2cnc(N3CCOCC3)nc2n1CCc1ccccc1 13.2%
COc1ccc(-c2nc3cnc(Nc4ccccc4)nc3n(CCC#N)c2=O)cc1 -3.18%
COc1ccccc1-c1ccc2ncnc(N(C)Cc3ccco3)c2c1 10.4%
Cn1c(=O)c(-c2ccccc2)nc2cnc(Nc3ccccc3)nc21 6.58%
COc1ccc(C(=O)N2CCC3(CCCN(c4cccc(-c5ccccc5)c4)C3)CC2)cc1 11.7%
